# Values without a mark were called inactive.
# Key:
# Experiment in all cases: log2 ratio of Biotin-Ahx-Ub-VS probe labelling (fragment/DMSO); higher = less target engagement (more negative = stronger competition), active = hit call of the paper (q ≤ 0.05, log2 ratio ≤ -1)
# Conditions in all cases: compound concentration: 200 uM; treatment time: 3 h
# OTUD6B = target: T1, OTUD6B (UniProt Q8N6M0)
# T1 sequence (whole entry): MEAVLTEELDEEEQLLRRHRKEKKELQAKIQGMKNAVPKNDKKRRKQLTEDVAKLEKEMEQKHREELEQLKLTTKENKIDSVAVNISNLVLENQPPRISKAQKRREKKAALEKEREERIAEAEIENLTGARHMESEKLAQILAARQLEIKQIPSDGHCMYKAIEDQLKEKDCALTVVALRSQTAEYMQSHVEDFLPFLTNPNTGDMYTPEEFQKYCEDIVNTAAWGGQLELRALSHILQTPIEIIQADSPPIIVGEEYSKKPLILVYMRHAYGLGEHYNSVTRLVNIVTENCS
# Outline: (§1)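 The table lists average log2 ratios of fragment over vehicle, from an unpaired t-test on global-median-normalised Spectronaut label-free quantities. Proteins with ≥2 unique peptides were used. Samples were HEK293T lysate (495 µg) treated in triplicate with fragment at 200 µM or vehicle for 3 h, then with Biotin-Ahx-Ub-VS (0.5 µM final) for 1 h, with labelled DUBs NeutrAvidin-enriched and run by diaPASEF LC-MS/MS.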
# OTUD7B = target: T2, OTUD7B (UniProt Q6GQQ9)
# T2 sequence (whole entry): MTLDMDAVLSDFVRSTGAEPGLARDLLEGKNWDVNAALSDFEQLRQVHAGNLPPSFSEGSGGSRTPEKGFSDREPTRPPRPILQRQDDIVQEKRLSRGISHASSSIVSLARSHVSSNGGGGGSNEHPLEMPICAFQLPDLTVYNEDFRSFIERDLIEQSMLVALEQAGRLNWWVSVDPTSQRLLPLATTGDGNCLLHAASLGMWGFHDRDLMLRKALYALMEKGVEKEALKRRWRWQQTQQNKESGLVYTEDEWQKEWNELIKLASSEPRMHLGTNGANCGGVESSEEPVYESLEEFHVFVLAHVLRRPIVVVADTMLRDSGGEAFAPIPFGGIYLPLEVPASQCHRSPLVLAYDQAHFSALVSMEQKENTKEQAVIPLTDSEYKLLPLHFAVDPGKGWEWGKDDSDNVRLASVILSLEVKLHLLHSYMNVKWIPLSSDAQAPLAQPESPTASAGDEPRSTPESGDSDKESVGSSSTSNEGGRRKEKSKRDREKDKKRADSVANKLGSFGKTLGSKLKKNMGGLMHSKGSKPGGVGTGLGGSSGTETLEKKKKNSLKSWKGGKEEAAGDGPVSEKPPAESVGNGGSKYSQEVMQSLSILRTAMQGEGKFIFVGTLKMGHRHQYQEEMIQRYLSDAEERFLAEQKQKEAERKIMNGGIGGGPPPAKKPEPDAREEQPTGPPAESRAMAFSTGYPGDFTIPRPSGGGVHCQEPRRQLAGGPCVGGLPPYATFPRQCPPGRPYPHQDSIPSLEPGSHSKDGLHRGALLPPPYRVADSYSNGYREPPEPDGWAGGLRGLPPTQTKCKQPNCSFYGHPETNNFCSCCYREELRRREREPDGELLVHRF
# Outline: as §1
# PRPF8 = PRPF8 (UniProt Q6P2Q9)
# Outline: as §1
# PSMD7 = target: T3, PSMD7 (UniProt P51665)
# T3 sequence (whole entry): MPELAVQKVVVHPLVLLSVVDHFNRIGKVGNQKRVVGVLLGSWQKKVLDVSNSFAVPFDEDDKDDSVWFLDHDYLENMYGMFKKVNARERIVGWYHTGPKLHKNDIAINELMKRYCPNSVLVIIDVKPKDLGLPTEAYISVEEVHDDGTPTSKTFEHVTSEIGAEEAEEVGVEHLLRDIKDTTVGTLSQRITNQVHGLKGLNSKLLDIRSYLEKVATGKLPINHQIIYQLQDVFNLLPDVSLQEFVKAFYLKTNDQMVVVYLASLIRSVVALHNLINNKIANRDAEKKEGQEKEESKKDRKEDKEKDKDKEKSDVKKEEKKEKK
# Outline: as §1
# UCHL1 = UCHL1 (UniProt P09936)
# UCHL1, sequence (P09936 whole entry, looked up): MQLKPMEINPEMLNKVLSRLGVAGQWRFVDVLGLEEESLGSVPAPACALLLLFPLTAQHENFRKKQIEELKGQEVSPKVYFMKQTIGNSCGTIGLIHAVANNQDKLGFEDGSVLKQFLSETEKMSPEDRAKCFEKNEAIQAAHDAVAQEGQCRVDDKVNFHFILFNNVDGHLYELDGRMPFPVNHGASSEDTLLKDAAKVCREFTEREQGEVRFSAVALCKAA
# Outline: as §1
# UCHL3 = target: T4, UCHL3 (UniProt P15374)
# T4 sequence (whole entry): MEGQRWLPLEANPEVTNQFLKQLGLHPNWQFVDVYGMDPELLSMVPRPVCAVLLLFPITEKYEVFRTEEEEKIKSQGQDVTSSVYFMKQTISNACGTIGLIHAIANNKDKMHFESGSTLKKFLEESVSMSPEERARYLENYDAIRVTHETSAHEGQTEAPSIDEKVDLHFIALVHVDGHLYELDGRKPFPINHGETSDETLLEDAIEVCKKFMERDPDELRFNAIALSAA
# Outline: as §1
# UCHL5 = target: T5, UCHL5 (UniProt Q9Y5K5)
# T5 sequence (whole entry): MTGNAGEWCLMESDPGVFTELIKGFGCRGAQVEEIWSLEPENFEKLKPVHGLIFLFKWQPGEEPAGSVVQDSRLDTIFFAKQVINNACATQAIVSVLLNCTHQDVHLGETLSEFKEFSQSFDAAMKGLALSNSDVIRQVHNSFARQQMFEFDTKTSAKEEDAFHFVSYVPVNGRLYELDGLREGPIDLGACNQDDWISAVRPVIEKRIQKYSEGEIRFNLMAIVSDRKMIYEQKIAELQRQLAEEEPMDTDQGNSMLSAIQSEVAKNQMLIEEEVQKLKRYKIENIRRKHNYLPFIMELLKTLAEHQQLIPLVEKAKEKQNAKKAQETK
# Outline: as §1
# USP10 = USP10 (UniProt Q14694)
# USP10, sequence (Q14694 whole entry): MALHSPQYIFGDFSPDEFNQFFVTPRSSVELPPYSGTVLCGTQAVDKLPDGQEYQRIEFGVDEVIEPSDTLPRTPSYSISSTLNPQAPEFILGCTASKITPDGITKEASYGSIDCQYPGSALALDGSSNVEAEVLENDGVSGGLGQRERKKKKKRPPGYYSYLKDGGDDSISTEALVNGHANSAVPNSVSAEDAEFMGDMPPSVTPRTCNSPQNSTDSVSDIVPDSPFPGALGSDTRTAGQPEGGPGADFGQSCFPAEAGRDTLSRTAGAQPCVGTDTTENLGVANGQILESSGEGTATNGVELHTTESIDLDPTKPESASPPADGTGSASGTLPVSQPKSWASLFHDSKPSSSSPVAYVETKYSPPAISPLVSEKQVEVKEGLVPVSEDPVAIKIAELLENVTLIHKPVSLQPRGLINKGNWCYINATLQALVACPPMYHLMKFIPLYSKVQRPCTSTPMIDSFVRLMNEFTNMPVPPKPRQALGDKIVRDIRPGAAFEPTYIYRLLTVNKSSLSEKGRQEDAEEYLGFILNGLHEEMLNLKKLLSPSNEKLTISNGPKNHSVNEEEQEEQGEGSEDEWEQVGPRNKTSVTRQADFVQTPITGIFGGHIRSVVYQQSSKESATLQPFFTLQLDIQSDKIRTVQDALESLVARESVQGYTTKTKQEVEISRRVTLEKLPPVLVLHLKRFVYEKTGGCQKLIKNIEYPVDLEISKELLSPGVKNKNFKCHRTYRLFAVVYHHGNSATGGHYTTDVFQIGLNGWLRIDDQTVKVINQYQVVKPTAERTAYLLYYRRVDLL
# Outline: as §1
# USP15 = target: T6, USP15 (UniProt Q9Y4E8)
# T6 sequence (whole entry): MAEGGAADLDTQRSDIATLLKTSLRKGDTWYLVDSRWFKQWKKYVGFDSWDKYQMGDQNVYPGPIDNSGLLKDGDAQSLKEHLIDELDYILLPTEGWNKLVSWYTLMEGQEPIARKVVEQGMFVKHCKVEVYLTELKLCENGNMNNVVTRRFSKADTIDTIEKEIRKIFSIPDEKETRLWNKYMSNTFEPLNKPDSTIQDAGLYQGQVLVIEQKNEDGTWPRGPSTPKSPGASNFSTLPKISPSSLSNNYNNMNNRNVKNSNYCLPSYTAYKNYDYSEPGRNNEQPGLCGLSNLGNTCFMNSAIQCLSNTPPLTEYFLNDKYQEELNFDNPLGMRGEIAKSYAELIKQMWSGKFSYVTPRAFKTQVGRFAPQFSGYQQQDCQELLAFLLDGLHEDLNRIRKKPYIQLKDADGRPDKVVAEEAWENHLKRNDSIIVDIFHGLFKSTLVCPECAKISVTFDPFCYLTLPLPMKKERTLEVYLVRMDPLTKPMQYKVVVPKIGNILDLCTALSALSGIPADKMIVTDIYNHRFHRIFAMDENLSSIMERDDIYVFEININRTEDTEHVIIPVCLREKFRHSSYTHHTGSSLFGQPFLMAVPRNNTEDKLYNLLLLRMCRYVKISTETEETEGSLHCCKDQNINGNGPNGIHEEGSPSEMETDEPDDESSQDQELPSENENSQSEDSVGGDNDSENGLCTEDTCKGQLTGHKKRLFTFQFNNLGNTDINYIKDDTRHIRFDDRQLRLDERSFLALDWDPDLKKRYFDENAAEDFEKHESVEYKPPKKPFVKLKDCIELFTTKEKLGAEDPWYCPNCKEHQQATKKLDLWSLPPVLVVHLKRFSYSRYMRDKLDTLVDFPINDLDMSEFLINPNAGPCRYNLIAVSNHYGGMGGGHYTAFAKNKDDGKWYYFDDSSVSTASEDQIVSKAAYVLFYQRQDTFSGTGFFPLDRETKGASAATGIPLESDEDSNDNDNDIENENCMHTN
# Outline: as §1
# USP16 = USP16 (UniProt Q9Y5T5)
# USP16, sequence (Q9Y5T5 whole entry, looked up): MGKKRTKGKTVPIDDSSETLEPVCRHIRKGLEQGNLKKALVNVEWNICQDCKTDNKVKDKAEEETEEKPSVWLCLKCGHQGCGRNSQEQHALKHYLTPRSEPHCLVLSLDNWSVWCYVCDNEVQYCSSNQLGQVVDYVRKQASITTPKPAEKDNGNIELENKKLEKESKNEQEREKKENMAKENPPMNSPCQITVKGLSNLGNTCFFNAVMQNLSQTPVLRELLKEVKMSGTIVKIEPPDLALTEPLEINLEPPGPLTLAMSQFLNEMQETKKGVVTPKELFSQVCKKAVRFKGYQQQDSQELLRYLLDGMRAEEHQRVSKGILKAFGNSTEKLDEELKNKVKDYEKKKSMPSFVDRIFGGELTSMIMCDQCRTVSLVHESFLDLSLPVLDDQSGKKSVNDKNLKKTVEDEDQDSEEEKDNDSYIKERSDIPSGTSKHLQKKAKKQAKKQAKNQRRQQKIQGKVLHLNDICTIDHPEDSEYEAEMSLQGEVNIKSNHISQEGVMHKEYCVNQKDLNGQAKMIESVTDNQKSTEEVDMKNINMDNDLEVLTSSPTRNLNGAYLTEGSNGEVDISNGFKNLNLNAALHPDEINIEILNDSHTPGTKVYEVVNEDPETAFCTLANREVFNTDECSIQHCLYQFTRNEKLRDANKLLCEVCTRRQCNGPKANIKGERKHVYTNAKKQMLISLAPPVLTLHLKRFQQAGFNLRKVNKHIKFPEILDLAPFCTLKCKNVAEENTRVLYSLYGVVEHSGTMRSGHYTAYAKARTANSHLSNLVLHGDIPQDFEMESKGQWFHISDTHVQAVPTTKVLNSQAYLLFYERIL
# Outline: as §1
structure (smiles),measurement,setting,value
Cc1noc(C)c1CNC(=O)CCl,log2 ratio of Biotin-Ahx-Ub-VS probe labelling,OTUD6B,-0.543
same,log2 ratio of Biotin-Ahx-Ub-VS probe labelling,OTUD7B,-1.46 (active)
same,log2 ratio of Biotin-Ahx-Ub-VS probe labelling,PRPF8,-0.184
same,log2 ratio of Biotin-Ahx-Ub-VS probe labelling,PSMD7,-0.529
same,log2 ratio of Biotin-Ahx-Ub-VS probe labelling,UCHL1,-2.12 (active)
same,log2 ratio of Biotin-Ahx-Ub-VS probe labelling,UCHL3,-0.701
same,log2 ratio of Biotin-Ahx-Ub-VS probe labelling,UCHL5,-0.89
same,log2 ratio of Biotin-Ahx-Ub-VS probe labelling,USP10,-0.261
same,log2 ratio of Biotin-Ahx-Ub-VS probe labelling,USP15,-0.867
same,log2 ratio of Biotin-Ahx-Ub-VS probe labelling,USP16,-0.591
